Assay results reported in PubChem BioAssay (NCI).
Compounds without any hit were thinned out: in the full panel of roughly 79,000, 15% have a hit. A number with no mark means an inactive call. Activity calls are given as the source filed them. Rule as the data show it: active = growth inhibition above about 70%; inactive = the rest.

Legend:
[1] = NCI Yeast Anticancer Drug Screen. Data for the rad50 strain (AID 155);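 also: 0% = growth of vehicle-only cultures of the same strain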; details: S. cerevisiae rad50 strain growth inhibition, hits give high values
Procedure, shortened: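 DNA repair mutant yeast, compound exposure, growth read-out; inhibition is taken relative to vehicle.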

[2] = NCI Yeast Anticancer Drug Screen. Data for the mec2-1 strain (AID 157); details: S. cerevisiae mec2-1 strain, hits give high values
Procedure, shortened: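 Test agents were screened against the mec2-1 yeast strain, with defined DNA repair or cell cycle alteration. Growth was scored as inhibition against vehicle-only controls.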

[3] = NCI Yeast Anticancer Drug Screen. Data for the sgs1 mgt1 strain (AID 161);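 also: 0% = growth of cultures given vehicle only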; details: S. cerevisiae sgs1 mgt1 strain, hits give high values
Procedure, shortened: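 Inhibition of yeast growth, normalised to vehicle-treated controls, is reported for a strain bearing genetic alterations in DNA damage repair.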

[4] = NCI Yeast Anticancer Drug Screen. Data for the cln2 rad14 strain (AID 165);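 also: 0% = growth equal to vehicle treated cultures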; details: S. cerevisiae cln2 rad14 strain, hits give high values
Procedure, shortened: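 Growth of compound-exposed yeast (cln2 rad14 genotype) measured and expressed as inhibition relative to vehicle.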

[5] = NCI Yeast Anticancer Drug Screen. Data for the bub3 strain (AID 167); details: S. cerevisiae bub3 mutant strain, hits give high values
Procedure, shortened: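 In this screen, a yeast mutant lacking normal mitotic checkpoint function is challenged with compound. Relative growth versus vehicle gives the inhibition value.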

[6] = NCI Yeast Anticancer Drug Screen. Data for the mlh1 rad18 strain (AID 175); details: S. cerevisiae mlh1 rad18 strain growth inhibition, hits give high values
Procedure, shortened: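 In this whole-cell yeast screen, a strain with altered DNA damage repair is challenged with compound, and its growth is measured against matched vehicle-treated controls.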

[7] = at 5.0 µM (retest, dose inferred, filed as 0.5)
[8] = at 50.0 µM (retest, dose inferred, filed as 5.0)

| SMILES | growth inhibition [1, 7] | growth inhibition [1, 8] | growth inhibition ([1]; at 50.0 µM) | growth inhibition [2, 7] | growth inhibition [2, 8] | growth inhibition ([2]; at 50.0 µM) | growth inhibition [3, 7] | growth inhibition [3, 8] | growth inhibition ([3]; at 50.0 µM) | growth inhibition [4, 7] | growth inhibition [4, 8] | growth inhibition ([4]; at 50.0 µM) | growth inhibition [5, 7] | growth inhibition [5, 8] | growth inhibition ([5]; at 50.0 µM) | growth inhibition [6, 7] | growth inhibition [6, 8] | growth inhibition ([6]; at 50.0 µM) |
| --- | --- | --- | --- | --- | --- | --- | --- | --- | --- | --- | --- | --- | --- | --- | --- | --- | --- | --- |
| CCOC(=O)CC[P+](Cc1ccccc1)(c1ccccc1)c1ccccc1 | -32% | 14% | 64.9% | 0% | 0% | -1.5% | 2% | 3% | 12.7% | 4% | -2% | -15.4% | 1% | 4% | 18.4% | 7% | 21% | 11% |
| CCCCCCCCCCCN1C(=O)c2ccccc2S1(=O)=O | -3% | 78% (active) | -22.4% | -2% | 54% | 0.5% | 0% | 80% (active) | -11.4% | -14% | 34% | 58.8% | 0% | 79% (active) | 9.4% | 0% | 95% (active) | 32.4% |
| CCN(CC)c1ccc(Cl)c2c1C(O)(C(C)C)C2(C)C (configuration not stated) | -20% | 96% (active) | 88.2% (active) | 9% | 97% (active) | 92.4% (active) | 1% | 97% (active) | 89.7% (active) | 24% | 98% (active) | 89.3% (active) | 14% | 98% (active) | 89.8% (active) | 17% | 98% (active) | 87.5% (active) |
| C=C1C(=O)C23C(O)C1CC[C@H]2C12CCCC(C)(COC(C)=O)[C@H]1[C@H](O)[C@]3(O)OC2 (some centres not stated) | 28% | 94% (active) | 90.4% (active) | 26% | 97% (active) | 92.2% (active) | 83% (active) | 97% (active) | 92.2% (active) | 77% (active) | 96% (active) | 89.2% (active) | 22% | 96% (active) | 90% (active) | 43% | 95% (active) | 89.2% (active) |
| C/C(=N\NC(N)=S)C(CN1CCCCC1)C(C1=C(O)c2ccccc2OC1)c1ccccc1 (configuration not stated) | 10% | 38% | 64.7% | 6% | 45% | 63% | 19% | 67% | 68.5% | 22% | 62% | 53.7% | 32% | 70% (active) | 71.8% (active) | 20% | 55% | 67.5% |
| Cc1cc(C)c(S(=O)(=O)n2ccnc2)c(C)c1 | -15% | -45% | -13.9% | 0% | -11% | -29.6% | -17% | -4% | -6.05% | -3% | 8% | 6.55% | -8% | -26% | 10.3% | -36% | -77% | -0.9% |
| CCCc1cc2c(cc1CS(=O)(=O)CC)OCO2 | -4% | 9% | -9.1% | -4% | -2% | 2.3% | -7% | -5% | 1.1% | -7% | 0% | 23.3% | 23% | 17% | 16.7% | -4% | -6% | 3.75% |
| CCCCN=C(c1ccc(O)cc1)c1ccc(OC)cc1O | -4% | 20% | 42.7% | -1% | 15% | 18.6% | -2% | 37% | 64.1% | -3% | 20% | 26.6% | -5% | 42% | 58% | -4% | 22% | 36% |
| O=[N+]([O-])c1ccc2c(c1)/C(=C/c1ccccc1O)c1ccccc1-2 | 66% | 91% (active) | 92.7% (active) | 81% (active) | 93% (active) | 90.5% (active) | 69% | 92% (active) | 88.5% (active) | 52% | 87% (active) | 84.3% (active) | 42% | 91% (active) | 92% (active) | 89% (active) | 91% (active) | 90.2% (active) |
| CCCCCCCCN(CCCCCCCC)CC(O)c1ccc2cc3c(nc2c1)CCCC3 (configuration not stated) | -3% | 94% (active) | 98.7% (active) | 13% | 93% (active) | 81.4% (active) | 18% | 96% (active) | 98.8% (active) | -2% | 94% (active) | 97.7% (active) | 10% | 94% (active) | 97.7% (active) | 14% | 96% (active) | 98.3% (active) |
| CN1C=C(C#N)CCC1Sc1ccc(Cl)cc1 (configuration not stated) | -7% | 38% | 58.1% | 5% | 65% | 58.6% | 3% | 54% | 92.6% (active) | -3% | 11% | 76.8% (active) | -4% | 60% | 59.3% | 22% | 82% (active) | 86.9% (active) |
| COC12C(COC(N)=O)C3=C(C(=O)C(C)=C(N)C3=O)N1CC1C2N1C(=O)/C=C/c1ccccc1 (configuration not stated) | 11% | 72% (active) | 73.7% (active) | 13% | 82% (active) | 70.7% (active) | 24% | 87% (active) | 85.7% (active) | 3% | 80% (active) | 75.7% (active) | 2% | 66% | 72.4% (active) | 27% | 90% (active) | 87% (active) |
| O=C1c2cc([N+](=O)[O-])ccc2-c2cc([N+](=O)[O-])ccc21 | 44% | 32% | 91.2% (active) | 39% | 39% | 92.8% (active) | 73% (active) | 97% (active) | 93.3% (active) | 46% | 99% (active) | 68% | 80% (active) | 97% (active) | 91.2% (active) | 21% | 34% | 74.5% (active) |
| OCCC(CCN1CCOCC1)(c1ccccc1)C1(O)CCCC1 (configuration not stated) | 3% | 3% | -2.95% | 5% | 2% | 45.3% | 8% | 3% | 74.4% (active) | 2% | 2% | 71.2% (active) | -3% | -4% | 61.4% | -2% | -2% | 73.8% (active) |
| CC1=NN(C(=O)c2ccncc2)C(=O)C1N=Nc1ccc(C)c([N+](=O)[O-])c1 (configuration not stated) | 10% | 61% | 47.5% | 2% | 28% | 19.4% | 29% | 94% (active) | 88.8% (active) | 6% | 24% | -14.6% | 1% | 18% | 3.65% | 12% | 69% | 20.4% |
| OCCc1cccc2ccc3ccccc3c12 | 0% | 62% | 85.9% (active) | -1% | 55% | 92.8% (active) | -4% | 59% | 94.2% (active) | -1% | 59% | 88.2% (active) | 1% | 66% | 90.4% (active) | 2% | 66% | 91.8% (active) |
| CCc1cc(C)cc(NC(=O)OC2CCCCC2C)c1 (configuration not stated) | 42% | 66% | 90.2% (active) | 35% | 49% | 91% (active) | 35% | 92% (active) | 91.2% (active) | 20% | 69% | 89.1% (active) | 37% | 85% (active) | 91.3% (active) | 38% | 72% (active) | 90.4% (active) |
| Cc1cc(C)c(Cc2cc(C(C)(C)C)cc(C)c2O)cc1Cc1cc(C(C)(C)C)cc(C)c1O | -2% | 10% | 51.4% | -5% | 24% | 49.4% | 2% | 27% | 63.6% | -16% | 19% | 69.3% | -4% | 26% | 49.9% | 2% | 33% | 71% (active) |
| COC(=O)C1C(C(=O)OC)C2(OC(c3ccc(Cl)cc3)=CC2=O)C12OC(c1ccc(Cl)cc1)=CC2=O (configuration not stated) | 2% | 74% (active) | 89.8% (active) | 12% | 99% (active) | 92% (active) | 12% | 96% (active) | 90% (active) | 4% | 63% | 89.8% (active) | -1% | 90% (active) | 92% (active) | 13% | 98% (active) | 87.2% (active) |
